# Target: MAP kinase-interacting serine/threonine-protein kinase 2 (Homo sapiens) (UniProt Q9HBH9)
# Details: at 0.1 µM
# MAP kinase-interacting serine/threonine-protein kinase 2 (Homo sapiens), sequence (Q9HBH9 whole entry, looked up): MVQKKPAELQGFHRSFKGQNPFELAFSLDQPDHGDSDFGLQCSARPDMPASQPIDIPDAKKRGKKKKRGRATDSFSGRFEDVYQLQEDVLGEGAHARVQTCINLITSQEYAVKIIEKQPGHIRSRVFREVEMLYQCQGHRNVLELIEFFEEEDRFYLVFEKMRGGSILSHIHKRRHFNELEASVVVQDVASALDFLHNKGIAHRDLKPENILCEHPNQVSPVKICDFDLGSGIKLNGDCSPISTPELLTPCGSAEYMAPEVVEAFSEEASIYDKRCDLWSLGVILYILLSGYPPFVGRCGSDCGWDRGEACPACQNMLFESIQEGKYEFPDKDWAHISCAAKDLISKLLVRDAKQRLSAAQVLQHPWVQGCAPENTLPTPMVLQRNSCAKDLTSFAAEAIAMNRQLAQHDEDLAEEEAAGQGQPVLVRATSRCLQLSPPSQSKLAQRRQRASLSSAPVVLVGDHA
row,SMILES,inhibition
1,COc1cc2c(cc1Nc1nc(Nc3ccsc3C(N)=O)c3cc[nH]c3n1)N(C(=O)CN(C)C)CCC2,-0.68%
2,NS(=O)(=O)c1ccc(N/C=C2\C(=O)Nc3ccc4ncsc4c32)cc1,0.94%
3,Fc1ccc(-c2ncn(C3CCNCC3)c2-c2ccnc(Oc3ccccc3)n2)cc1,1.12%
4,Nc1nonc1-c1nc2cnccc2n1C1CCCCC1,0.19%
5,NC(=O)c1sc(-n2cnc3cc(C(F)(F)F)ccc32)cc1OCc1ccccc1Br,1.3%
6,CCn1c(-c2nonc2N)nc2c(C#CC(C)(C)O)ncc(OCC3CCNCC3)c21,0.56%
7,COc1cccc(COc2cc(-n3cnc4ccccc43)sc2C(N)=O)c1,-0.04%
8,CCn1c(-c2nonc2N)nc2c(C#CC(C)(C)O)ncc(OC[C@@H]3CCCN3)c21,0.48%
9,CCn1c(-c2nonc2N)nc2c(C#CC(C)(C)O)nc(O[C@@H](CN)c3ccccc3)cc21,5.3%
10,NS(=O)(=O)c1ccc(-c2ccc3c(NC(=O)C4CC4)n[nH]c3c2)cc1,0.71%
11,CCn1c(-c2nonc2N)nc2c(C#CCN)ncc(OCCCN)c21,5.13%
12,Cc1cc(-c2ccco2)cc(C)c1/C=C/c1cncc(-c2nn[nH]n2)c1,4.58%
13,COc1cccc(-n2ncc3c(N/N=C/c4ccncc4)ncnc32)c1,15.2%
14,COc1cc(C=NNc2ncnc3c2cnn3Cc2ccccc2)ccc1O,-0.35%

# Target: MAP kinase-interacting serine/threonine-protein kinase 2 (Homo sapiens) (UniProt Q9HBH9)
# Details: at 1 µM
row,SMILES,inhibition
1,COc1cc2c(cc1Nc1nc(Nc3ccsc3C(N)=O)c3cc[nH]c3n1)N(C(=O)CN(C)C)CCC2,0.28%
2,NS(=O)(=O)c1ccc(N/C=C2\C(=O)Nc3ccc4ncsc4c32)cc1,10.5%
3,Fc1ccc(-c2ncn(C3CCNCC3)c2-c2ccnc(Oc3ccccc3)n2)cc1,0.76%
4,Nc1nonc1-c1nc2cnccc2n1C1CCCCC1,8.42%
5,NC(=O)c1sc(-n2cnc3cc(C(F)(F)F)ccc32)cc1OCc1ccccc1Br,2.88%
6,CCn1c(-c2nonc2N)nc2c(C#CC(C)(C)O)ncc(OCC3CCNCC3)c21,4.38%
7,COc1cccc(COc2cc(-n3cnc4ccccc43)sc2C(N)=O)c1,6.31%
8,CCn1c(-c2nonc2N)nc2c(C#CC(C)(C)O)ncc(OC[C@@H]3CCCN3)c21,-0.07%
9,CCn1c(-c2nonc2N)nc2c(C#CC(C)(C)O)nc(O[C@@H](CN)c3ccccc3)cc21,33.1%
10,NS(=O)(=O)c1ccc(-c2ccc3c(NC(=O)C4CC4)n[nH]c3c2)cc1,6.29%
11,CCn1c(-c2nonc2N)nc2c(C#CCN)ncc(OCCCN)c21,10.2%
12,Cc1cc(-c2ccco2)cc(C)c1/C=C/c1cncc(-c2nn[nH]n2)c1,35.2%
13,COc1cccc(-n2ncc3c(N/N=C/c4ccncc4)ncnc32)c1,59.2%
14,COc1cc(C=NNc2ncnc3c2cnn3Cc2ccccc2)ccc1O,1.29%
